Compounds without any hit were thinned out: in the full panel of roughly 83,000, 20% have a hit.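 Activity criterion: percent growth below 10, measured after cells in 96-well plates were exposed to a single compound concentration for 48 hours.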 Unmarked numbers belong to inactive results. Active and inactive are the calls of the source.
Assays:
Assay in all cases: NCI-60 one-dose screen, 48 h (100 = growth as untreated, 0 = no growth, -100 = all killed)
Conditions in all cases: 10 µM
NCI-H23 lung = test system: NCI-H23 lung
NCI-H226 lung = test system: NCI-H226 lung
NCI-H322M lung = test system: NCI-H322M lung
HOP-62 NSCLC = test system: HOP-62 NSCLC
NCI-H460 lung = test system: NCI-H460 lung
HOP-92 NSCLC = test system: HOP-92 NSCLC
NCI-H522 lung = test system: NCI-H522 lung
786-0 renal = test system: 786-0 renal
COLO 205 colon = test system: COLO 205 colon
A549/ATCC NSCLC = test system: A549/ATCC NSCLC

## O=C(CNc1nc(-c2ccccc2)cs1)Nc1cccc(Cl)c1
NCI-H23 lung
  growth: 28.4%
NCI-H226 lung
  growth: 44.8%
NCI-H322M lung
  growth: 62.3%
HOP-62 NSCLC
  growth: 46.6%
NCI-H460 lung
  growth: 44.8%
HOP-92 NSCLC
  growth: -5.42% (active)
NCI-H522 lung
  growth: 4.23% (active)
786-0 renal
  growth: 54.6%
COLO 205 colon
  growth: 40.3%

## CSc1nc(-c2cccc(C)c2)c2cc(-c3ccccc3)n(C)c2n1
NCI-H23 lung
  growth: 15.8%
NCI-H226 lung
  growth: 40.7%
NCI-H322M lung
  growth: 56.2%
HOP-62 NSCLC
  growth: 37.4%
NCI-H460 lung
  growth: 10.8%
HOP-92 NSCLC
  growth: -8.91% (active)
NCI-H522 lung
  growth: -11.8% (active)
786-0 renal
  growth: 20%
COLO 205 colon
  growth: 18.7%

## CC(=O)Nc1ccc(-n2cnc3cc(-c4ccc(NS(C)(=O)=O)cc4)ccc32)cc1
NCI-H23 lung
  growth: 61%
NCI-H226 lung
  growth: -68.4% (active)
NCI-H322M lung
  growth: 59.1%
HOP-62 NSCLC
  growth: 75.4%
NCI-H460 lung
  growth: 33.4%
HOP-92 NSCLC
  growth: 39.7%
NCI-H522 lung
  growth: 46.9%
786-0 renal
  growth: 52.3%
COLO 205 colon
  growth: 63.9%

## CN1CCN(c2ccc(Nc3nc(N4CCN(S(=O)(=O)c5ccc(Cl)cc5)CC4)c4sccc4n3)cc2)CC1
NCI-H23 lung
  growth: 46.6%
NCI-H226 lung
  growth: -22.2% (active)
NCI-H322M lung
  growth: 74.5%
HOP-62 NSCLC
  growth: 71.4%
NCI-H460 lung
  growth: -70.6% (active)
HOP-92 NSCLC
  growth: 69.1%
NCI-H522 lung
  growth: -82.7% (active)
786-0 renal
  growth: -62.9% (active)
COLO 205 colon
  growth: -77.9% (active)

## COc1ccc(-c2cc(-c3cc(C(=O)c4ccc(Br)cc4)n4ccc(C)cc34)nc(N)c2C#N)cc1
NCI-H23 lung
  growth: 63.1%
NCI-H226 lung
  growth: 60.4%
NCI-H322M lung
  growth: 93.6%
HOP-62 NSCLC
  growth: 95.1%
NCI-H460 lung
  growth: 84.7%
HOP-92 NSCLC
  growth: 87.5%
NCI-H522 lung
  growth: 89.9%
786-0 renal
  growth: 56.9%
COLO 205 colon
  growth: 67.2%

## Brc1ccc(/C=N/Nc2ncnc3sc4c(c23)CCN(Cc2ccccc2)C4)cc1
NCI-H23 lung
  growth: 91.8%
NCI-H226 lung
  growth: 3.93% (active)
NCI-H322M lung
  growth: 94.1%
HOP-62 NSCLC
  growth: 103%
NCI-H460 lung
  growth: 14%
HOP-92 NSCLC
  growth: 67%
NCI-H522 lung
  growth: 90.4%
A549/ATCC NSCLC
  growth: 74.2%
786-0 renal
  growth: 48.5%
COLO 205 colon
  growth: 34.8%

## COc1cc2c3c(n(CCCN4CCOCC4)c(=O)c2cc1OC)-c1nc2c(cc1C3=O)OCO2
NCI-H23 lung
  growth: 4.12% (active)
NCI-H226 lung
  growth: 6.34% (active)
NCI-H322M lung
  growth: 41%
HOP-62 NSCLC
  growth: -12.4% (active)
NCI-H460 lung
  growth: -15.4% (active)
HOP-92 NSCLC
  growth: -2.4% (active)
NCI-H522 lung
  growth: 39.9%
786-0 renal
  growth: -6.02% (active)
COLO 205 colon
  growth: 13%

## O=C(CNc1nc(-c2ccccc2)cs1)Nc1ccc(Cl)cc1
NCI-H23 lung
  growth: -93.8% (active)
NCI-H226 lung
  growth: -62.5% (active)
NCI-H322M lung
  growth: -98% (active)
HOP-62 NSCLC
  growth: -76.1% (active)
NCI-H460 lung
  growth: -51.2% (active)
HOP-92 NSCLC
  growth: -71.9% (active)
NCI-H522 lung
  growth: -80.2% (active)
786-0 renal
  growth: -72.8% (active)
COLO 205 colon
  growth: -80.1% (active)

## O=C1Nc2ccc(Cl)cc2/C1=C/c1cccc(OCc2ccccc2)c1
NCI-H23 lung
  growth: 31%
NCI-H226 lung
  growth: 17.2%
NCI-H322M lung
  growth: 44.6%
HOP-62 NSCLC
  growth: 32.9%
NCI-H460 lung
  growth: 13.5%
HOP-92 NSCLC
  growth: 16.5%
NCI-H522 lung
  growth: 35.9%
786-0 renal
  growth: 40.5%
COLO 205 colon
  growth: 45.8%

## Cc1ccc(CNC(=O)Cc2ccc3c(c2)CN(C2CCC(=O)NC2=O)C3=O)cc1 (configuration not stated)
NCI-H23 lung
  growth: 66.5%
NCI-H226 lung
  growth: 3.79% (active)
NCI-H322M lung
  growth: 16.1%
HOP-62 NSCLC
  growth: -10.2% (active)
NCI-H460 lung
  growth: 95%
HOP-92 NSCLC
  growth: -22.5% (active)
NCI-H522 lung
  growth: 9.7% (active)
786-0 renal
  growth: 0.61% (active)
COLO 205 colon
  growth: -12.5% (active)

## O=C1Nc2cc(Cl)ccc2/C1=C/c1ccc(OCc2ccc(Br)cc2F)cc1
NCI-H23 lung
  growth: -68.8% (active)
NCI-H226 lung
  growth: -70.6% (active)
NCI-H322M lung
  growth: 5.43% (active)
HOP-62 NSCLC
  growth: -79.7% (active)
HOP-92 NSCLC
  growth: -43.4% (active)
NCI-H522 lung
  growth: -52.5% (active)
A549/ATCC NSCLC
  growth: -75.2% (active)
786-0 renal
  growth: -88.7% (active)
COLO 205 colon
  growth: -43% (active)

## O=C(CS(=O)(=O)c1oc(-c2ccc(Cl)cc2)nc1S(=O)(=O)c1ccc(Cl)cc1)N1CCOCC1
NCI-H23 lung
  growth: 48.9%
NCI-H226 lung
  growth: 78.2%
NCI-H322M lung
  growth: 93.5%
HOP-62 NSCLC
  growth: 84.3%
NCI-H460 lung
  growth: 107%
HOP-92 NSCLC
  growth: -25.5% (active)
NCI-H522 lung
  growth: -14.8% (active)
A549/ATCC NSCLC
  growth: 83.7%
786-0 renal
  growth: 40.3%
COLO 205 colon
  growth: 10.5%

## CC(=O)c1ccc(Nc2nc(SC(C)C)nc(-c3ccccc3)c2C#N)cc1
NCI-H23 lung
  growth: 22.4%
NCI-H226 lung
  growth: -25.1% (active)
NCI-H322M lung
  growth: 24.2%
HOP-62 NSCLC
  growth: -27.8% (active)
NCI-H460 lung
  growth: 20.2%
HOP-92 NSCLC
  growth: -15.8% (active)
NCI-H522 lung
  growth: 64.6%
786-0 renal
  growth: -56.6% (active)
COLO 205 colon
  growth: 74.7%

## COc1cccc(-c2nn(-c3ccccc3)cc2-c2ccnc(NCCCNC(=O)Nc3ccc(F)cc3)c2)c1
NCI-H23 lung
  growth: 17%
NCI-H226 lung
  growth: 16.4%
NCI-H322M lung
  growth: 43.7%
HOP-62 NSCLC
  growth: 7.43% (active)
NCI-H460 lung
  growth: 15.2%
HOP-92 NSCLC
  growth: -25% (active)
NCI-H522 lung
  growth: -3.16% (active)
786-0 renal
  growth: -11.3% (active)
COLO 205 colon
  growth: -0.929% (active)

## CC(=C(c1ccc(OCCN2CCCCCC2)cc1)c1ccc(OCCN2CCCCCC2)cc1)c1ccc(Cl)cc1
NCI-H23 lung
  growth: -96% (active)
NCI-H226 lung
  growth: -89.8% (active)
NCI-H322M lung
  growth: -100% (active)
HOP-62 NSCLC
  growth: -96.8% (active)
HOP-92 NSCLC
  growth: -74.3% (active)
NCI-H522 lung
  growth: -92.7% (active)
A549/ATCC NSCLC
  growth: -98.4% (active)
786-0 renal
  growth: -75.7% (active)
COLO 205 colon
  growth: -93% (active)
